Assay results reported in PubChem BioAssay (NCATS).
Inconclusive results are not listed. Where a call stands in place of a potency, no number is given. A number with no mark means an inactive call. Active and inactive are the calls of the source. Calls come from the whole dose curve; as a rule, active = well fitted inhibition curve with a large enough effect; inconclusive = small, poorly fitted or top-dose-only effect; inactive = flat fitted curve, though single readings scatter.

What was measured:
[1] = qHTS profiling for inhibitors of Plasmodium falciparum proliferation (AID 504749); note: nearly all actives have a fitted effect of over 60% in size; conditions: P. falciparum in erythrocytes, SYBR Green DNA, 72 h
Outline: (§1)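 Quantitative HTS: compounds pinned into medium, infected erythrocytes added (0.3% parasitemia, 2.5% hematocrit), 72 h culture at 37 C under 5% CO2. Saponin/Triton lysis with SYBR Green I, overnight RT, then fluorescence read.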

3D7 = test: as above; conditions: P. falciparum in erythrocytes, SYBR Green DNA, 72 h; series mostly up to 28.7 µM
Outline: as §1

7G8 = test: as above; conditions: P. falciparum in erythrocytes, SYBR Green DNA, 72 h; series mostly up to 28.7 µM
Outline: as §1

AA1029 = test: as above; conditions: P. falciparum in erythrocytes, SYBR Green DNA, 72 h; series mostly up to 28.7 µM
Outline: as §1

AS120 = test: as above; conditions: P. falciparum in erythrocytes, SYBR Green DNA, 72 h; series mostly up to 28.7 µM
Outline: as §1

ATS189 = test: as above; conditions: P. falciparum in erythrocytes, SYBR Green DNA, 72 h; series mostly up to 28.7 µM
Outline: as §1

ATS95 = test: as above; conditions: P. falciparum in erythrocytes, SYBR Green DNA, 72 h; series mostly up to 28.7 µM
Outline: as §1

C2A = test: as above; conditions: P. falciparum in erythrocytes, SYBR Green DNA, 72 h; series mostly up to 28.7 µM
Outline: as §1

CP185 = test: as above; conditions: P. falciparum in erythrocytes, SYBR Green DNA, 72 h; series mostly up to 28.7 µM
Outline: as §1

CP191 = test: as above; conditions: P. falciparum in erythrocytes, SYBR Green DNA, 72 h; series mostly up to 28.7 µM
Outline: as §1

CP192 = test: as above; conditions: P. falciparum in erythrocytes, SYBR Green DNA, 72 h; series mostly up to 28.7 µM
Outline: as §1

CP194 = test: as above; conditions: P. falciparum in erythrocytes, SYBR Green DNA, 72 h; series mostly up to 28.7 µM
Outline: as §1

[2] = at 28.7 µM (top of the series), parasite line A
[3] = at 28.7 µM (top of the series), parasite line B
Potency is the fitted concentration of half-maximal effect.

Row | Structure (SMILES) | activity, negative = inhibition [1, 2] [%] | activity, negative = inhibition [1, 3] [%] | Potency (3D7) | Potency (7G8) | Potency (AA1029) | Potency (AS120) | Potency (ATS189) | Potency (ATS95) | Potency (C2A) | Potency (CP185) | Potency (CP191) | Potency (CP192) | Potency (CP194) | activity, negative = inhibition ([1]; at 12.8 µM (top of the series), parasite line A) [%] | activity, negative = inhibition ([1]; at 12.8 µM (top of the series), parasite line B) [%]
1 | CC(CC=O)CCCC(C)(C)O (stereo unspecified) | 15.9 | 2.33 | inactive | inactive | inactive | inactive | inactive | inactive | inactive | inactive | inactive | inactive | inactive |  | 
2 | FC(F)(F)COCC(F)(F)F | 12.5 | -2.69 | inactive | inactive | inactive | inactive | inactive | inactive | inactive | inactive | inactive | inactive | inactive |  | 
3 | O=P(O)(O)OC[C@H]1O[C@](O)(COP(=O)(O)O)[C@@H](O)[C@@H]1O | 8.54 | 12.4 | inactive | inactive | inactive | inactive | inactive | inactive | inactive | inactive | inactive | inactive |  |  | 
4 | CCN(CC)CCC(=O)N1c2ccccc2Sc2ccc(C(F)(F)F)cc21 | -4.68 | -16.3 | inactive | 11.2 µM (active) | inactive | inactive | inactive | inactive | inactive | inactive | inactive | inactive | inactive |  | 
5 | CC(=O)N=c1sc(S(N)(=O)=O)nn1C |  |  | inactive | inactive | inactive | inactive | inactive | inactive | inactive | inactive | inactive | inactive | inactive | -0.509 | -5.64
6 | COC(=O)CC[C@H](N)C(=O)O | 18.1 | 11.5 | inactive | inactive | inactive | inactive | inactive | inactive | inactive | inactive | inactive | inactive | inactive |  | 
7 | CCCCCCCCCCCCCCCCCC(=O)OC[C@@H](O)[C@H]1OC[C@H](O)[C@H]1O | -5.9 | -8.53 | inactive | inactive | inactive | inactive | inactive | inactive | inactive | inactive | inactive | inactive | inactive |  | 
8 | Cc1cc(=O)c(C(=O)N[C@@H](C(=O)N[C@@H]2C(=O)N3C(C(=O)O)=C(CSc4nnnn4C)CS[C@H]23)c2ccc(O)cc2)c[nH]1 | 5.19 | 9.95 | inactive | inactive | inactive | inactive | inactive | inactive | inactive | inactive | inactive | inactive | inactive |  | 
9 | CC(C)(C)c1ccc2c(S(=O)(=O)O)c(C(C)(C)C)ccc2c1 | 16.3 | 12.2 | inactive | inactive | inactive | inactive | inactive | inactive | inactive | inactive | inactive | inactive | inactive |  | 
10 | O=C(O)c1cc(N=Nc2ccc(O)c(C(=O)O)c2)ccc1O | 9.5 | 11.5 | inactive | inactive | inactive | inactive | inactive | inactive | inactive | inactive | inactive | inactive | inactive |  | 
11 | COc1cc(S(C)=O)ccc1-c1nc2ncccc2[nH]1 (stereo unspecified) | 6.38 | -9.68 | inactive | inactive | inactive | inactive | inactive | inactive | inactive | inactive | inactive | inactive | inactive |  | 
12 | CCc1ncnc2cc(OC)c(OC)cc12 | -5.32 | 10.1 | inactive | inactive | inactive | inactive | inactive | inactive | inactive | inactive | inactive | inactive | inactive |  | 
13 | C=CCN1CCCC1CNC(=O)c1cc(S(N)(=O)=O)cc(OC)c1OC (stereo unspecified) | -0.688 | 8.33 | inactive | inactive | inactive | inactive | inactive | inactive | inactive | inactive | inactive | inactive | inactive |  | 
14 | Cc1ccc(S(=O)(=O)NCl)cc1 | -0.743 | 4.28 | inactive | inactive | inactive | inactive | inactive | inactive | inactive | inactive | inactive | inactive | inactive |  | 
15 | S=C=Nc1ccc(N=C=S)cc1 | 10.9 | 0.756 | inactive | inactive | inactive | inactive | inactive | inactive | inactive | inactive | inactive | inactive | inactive |  | 
16 | NC(=O)[C@H]1O[C@@H](O)[C@H](O)[C@@H](O)[C@@H]1O | 12.1 | 13.4 | inactive | inactive | inactive | inactive | inactive | inactive | inactive | inactive | inactive | inactive | inactive |  | 
17 | C[C@]12CC[C@@H]3c4ccc(OC(=O)c5ccccc5)cc4CC[C@H]3[C@@H]1CC[C@@H]2O | -13.9 | 5.42 | 6.31 µM (active) | 11.2 µM (active) | inactive | inactive | inactive | inactive | inactive | inactive | inactive | inactive | inactive |  | 
18 | Nc1ncnc2c1ncn2CCOCP(=O)(O)O | 14.6 | 5.72 | inactive | inactive | inactive | inactive | inactive | inactive | inactive | inactive | inactive | inactive | inactive |  | 
19 | C=CC(=O)O | 2.32 | 10.1 | inactive | inactive | inactive | inactive | inactive | inactive | inactive | inactive | inactive | inactive | inactive |  | 
20 | CCCc1ccc(C(=O)O)cc1 | -2.85 | -4.82 | inactive | inactive | inactive | inactive | inactive | inactive | inactive | inactive | inactive | inactive | inactive |  | 
21 | CC12CCC(C[N+](C)(CCC[N+](C)(C)C)C1)C2(C)C (stereo unspecified) | 7.03 | 18.6 | inactive | inactive | inactive | inactive | inactive | inactive | inactive | inactive | inactive | inactive | inactive |  | 
22 | CC(=O)Nc1ccc(OC(=O)c2ccccc2O)cc1 | -9.69 | 13.7 | inactive | inactive | inactive | inactive | inactive | inactive | inactive | inactive | inactive | inactive | inactive |  | 
23 | CC1=CC(=O)NS(=O)(=O)O1 | 0.853 | 6.07 | inactive | inactive | inactive | inactive | inactive | inactive | inactive | inactive | inactive | inactive | inactive |  | 
24 | CCC(O)c1ccccc1 (stereo unspecified) | 5.27 | 8.76 | inactive | inactive | inactive | inactive | inactive | inactive | inactive | inactive | inactive | inactive | inactive |  | 
25 | CC(C)CCC[C@@H](C)[C@H]1CC[C@H]2[C@@H]3CC=C4C[C@@H](O)CC[C@]4(C)[C@H]3CC[C@]12C | 4.96 | -1.65 | inactive | inactive | inactive | inactive | inactive | inactive | inactive | inactive | inactive | inactive | inactive |  | 
26 | CC(=O)Oc1cccc(C(=O)O)c1OC(C)=O | 7.04 | 3.67 | inactive | inactive | inactive | inactive | inactive | inactive | inactive | inactive | inactive | inactive | inactive |  | 
27 | O=C(O)[C@H]1C(=CCO)O[C@H]2CC(=O)N12 | 6.84 | 1.77 | inactive | inactive | inactive | inactive | inactive | inactive | inactive | inactive | inactive | inactive | inactive |  | 
28 | CCCCO | 5.51 | 16.3 | inactive | inactive | inactive | inactive | inactive | inactive | inactive | inactive | inactive | inactive | inactive |  | 
29 | Cc1c(Cl)cccc1Nc1ncccc1C(=O)O | 15.4 | 7.39 | inactive | inactive | inactive | inactive | inactive | inactive | inactive | inactive | inactive | inactive | inactive |  | 
